Records with an inconclusive call do not appear. Activity calls are given as the source filed them. How the source made its calls, unless noted: active means hit-call score of the fitted dose curve at least 0.9, where 1 is the maximum; inactive means score below 0.9.

The values below come from PubChem BioAssay (EPA / NIEHS).

The target of experiment [1] is Aryl hydrocarbon receptor (Homo sapiens) (UniProt P35869). Kind of experiment: ATG_Ahr_CIS: Attagene CIS-FACTORIAL HepG2 Assay for human Aryl Hydrocarbon Receptor (Ahr) (AID 2282930). The following applies: HepG2 AhR cis-factorial reporter transcription; actives raise or lower the signal. The procedure, abridged:
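Transient MRTU transfection of HepG2 → 24 h compound exposure → total RNA, oligo(dT) RT → PCR, 6-FAM extension, HpaI cut → CE fluorescence. DMSO = baseline; bidirectional curve fit.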

Experiment [2] addresses Estrogen-related receptor gamma (Homo sapiens) (UniProt P62508). Kind of experiment: ATG_ERRg_TRANS: Attagene TRANS-FACTORIAL HepG2 Assay for human Estrogen-Related Receptor gamma (ERRg) (AID 2282977; active means hit-call score of the fitted dose curve at least 0.9, where 1 is the maximum;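 further: hits increase reporter signal over DMSO so potencies reflect activators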). As to conditions: HepG2 Attagene TRANS reporter, ERRg transactivation. The procedure, abridged: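 Exogenous NR-Gal4 chimera activity measured as reporter transcript induction after 24 h in transiently transfected HepG2 cells. RNA reverse-transcribed, PCR-amplified, 6-FAM-labelled and resolved by capillary electrophoresis; increase over DMSO baseline.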

The target of experiment [3] is Nuclear receptor subfamily 4 group A member 2 (Homo sapiens) (UniProt P43354). Put plainly: ATG_NURR1_TRANS: Attagene TRANS-FACTORIAL HepG2 Assay for human Nuclear Receptor Related Protein 1 (NURR1) (AID 2282985; active means hit-call score of the fitted dose curve at least 0.9, where 1 is the maximum). As to conditions: HepG2 Attagene TRANS reporter, mRNA readout. An outline of the steps: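 Reporter transcript induction, measured by RT-PCR with fluorescent labelling, HpaI digestion and capillary electrophoresis, after 24 hr dosing of human HepG2 cells transiently expressing an exogenous NR-Gal4 fusion with GAL4-UAS-driven reporters; DMSO as baseline.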
Sequence of Nuclear receptor subfamily 4 group A member 2 (Homo sapiens) (P43354 whole entry, looked up, the tested form may be a part): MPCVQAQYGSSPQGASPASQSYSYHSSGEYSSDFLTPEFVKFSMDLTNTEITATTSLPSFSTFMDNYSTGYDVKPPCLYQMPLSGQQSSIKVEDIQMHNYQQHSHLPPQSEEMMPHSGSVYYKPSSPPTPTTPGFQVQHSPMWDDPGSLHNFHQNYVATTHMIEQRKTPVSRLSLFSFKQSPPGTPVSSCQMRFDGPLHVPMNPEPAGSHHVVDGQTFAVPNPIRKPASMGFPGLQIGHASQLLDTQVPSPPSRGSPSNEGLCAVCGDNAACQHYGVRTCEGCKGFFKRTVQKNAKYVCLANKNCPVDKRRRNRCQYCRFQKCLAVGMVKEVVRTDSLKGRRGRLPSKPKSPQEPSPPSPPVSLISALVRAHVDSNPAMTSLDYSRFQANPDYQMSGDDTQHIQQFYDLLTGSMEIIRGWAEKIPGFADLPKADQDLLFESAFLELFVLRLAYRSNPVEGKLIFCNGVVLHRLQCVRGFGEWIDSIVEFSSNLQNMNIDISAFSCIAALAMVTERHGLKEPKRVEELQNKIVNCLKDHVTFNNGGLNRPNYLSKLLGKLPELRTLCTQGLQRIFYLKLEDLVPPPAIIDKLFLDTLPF

Read-out in experiment [4]: Pselectin, SELP (gene 6403)
Kind of experiment: BSK_4H_Pselectin: BioMAP Diversity Plus: 4H Assay for Pselectin Biomarker Activity (AID 2283026). The following applies: primary human endothelial cells (HUVEC); actives raise or lower the signal. The procedure, abridged: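 ELISA of surface P-selectin on HUVEC, 24 h after dosing, with parallel SRB staining (0.1% after 10% TCA fixation, 560 nm) for overt cytotoxicity. Activity fitted in both directions relative to DMSO.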

Read-out in experiment [5]: Macrophage colony-stimulating factor (MCSF), CSF1 (gene 1435)
Kind of experiment: BSK_CASM3C_MCSF: BioMAP Diversity Plus: CASM3C Assay for Macrophage colony-stimulating factor (MCSF) Biomarker Activity (AID 2283044).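 Further: M-CSF protein amount quantified by ELISA after 24 h exposure.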 As to conditions: primary human coronary artery smooth muscle cells; actives raise or lower the signal.

Read-out in experiment [6]: Low-density lipoprotein receptor (LDLR), LDLR (gene 3949)
Kind of experiment: BSK_CASM3C_LDLR: BioMAP Diversity Plus: CASM3C Assay for Low-density lipoprotein receptor (LDLR) Biomarker Activity (AID 2283045).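 Further: LDLR protein level on the cell surface quantified by ELISA.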 As to conditions: primary human coronary artery smooth muscle cells; actives raise or lower the signal.

Read-out in experiment [7]: serum amyloid A (SAA), SAA1 (gene 6288)
Put plainly: BSK_CASM3C_SAA: BioMAP Diversity Plus: CASM3C Assay for serum amyloid A (SAA) Biomarker Activity (AID 2283049).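 Further: SAA protein level quantified by ELISA.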 As to conditions: primary human coronary artery smooth muscle cells; actives raise or lower the signal.

Read-out in experiment [8]: Interferon-gamma inducible Protein 10 (IP10), CXCL10 (gene 3627)
Put plainly: BSK_hDFCGF_IP10: BioMAP Diversity Plus: hDFCGF Assay for Interferon-gamma inducible Protein 10 (IP10) Biomarker Activity (AID 2283053). The following applies: primary human foreskin fibroblasts; actives raise or lower the signal. The procedure, abridged: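 ELISA quantification of IP-10 after a 24 h chemical exposure of human dermal foreskin fibroblast primary cultures. Both increases and decreases versus DMSO fitted.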

Read-out in experiment [9]: Vascular cell adhesion molecule 1 (VCAM1), VCAM1 (gene 7412)
Put plainly: BSK_CASM3C_VCAM1: BioMAP Diversity Plus: CASM3C Assay for Vascular cell adhesion molecule 1 (VCAM1) Biomarker Activity (AID 2283055).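 Further: VCAM-1 protein level quantified by ELISA on the cells.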 As to conditions: primary human coronary artery smooth muscle cells; actives raise or lower the signal.

Read-out in experiment [10]: Macrophage colony-stimulating factor (MCSF), CSF1 (gene 1435)
Kind of experiment: BSK_hDFCGF_MCSF: BioMAP Diversity Plus: hDFCGF Assay for Macrophage colony-stimulating factor (MCSF) Biomarker Activity (AID 2283060). As to conditions: AC50: primary human foreskin fibroblasts, actives raise or lower the signal unless noted; outcome: primary human foreskin fibroblasts, actives raise or lower the signal unless noted. The procedure, abridged: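 Primary human foreskin fibroblasts dosed with chemical; 24 h later, M-CSF quantified by ELISA; curves fitted in both directions vs DMSO negative control.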

Read-out in experiment [11]: Monokine induced gamma interferon (MIG), CXCL9 (gene 4283)
Kind of experiment: BSK_hDFCGF_MIG: BioMAP Diversity Plus: hDFCGF Assay for Monokine induced gamma interferon (MIG) Biomarker Activity (AID 2283063). As to conditions: primary human foreskin fibroblasts; actives raise or lower the signal. The procedure, abridged:
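Chemicals were added to primary human foreskin fibroblast cultures, which were sampled 24 h later. MIG levels were then quantified by ELISA and responses fitted in both directions relative to DMSO.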

The nature of experiment [12]: ATG_ERE_CIS: Attagene CIS-FACTORIAL HepG2 Assay for Estrogen Response Element (ERE) (AID 2282940). The following applies: HepG2 ERE cis-reporter, Attagene RNA transcript; actives raise or lower the signal. An outline of the steps:
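Cells used were human hepatoma HepG2, transfected with multiple reporter transcription units under cis-regulatory promoters. Reporter mRNA, read 24 h post-dosing via fluorescent RT-PCR products on capillary electrophoresis, was fitted bidirectionally relative to DMSO.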

In experiment [13] the target is Steroid hormone receptor ERR1 (Homo sapiens) (UniProt P11474). Kind of experiment: ATG_ERRa_TRANS: Attagene TRANS-FACTORIAL HepG2 Assay for human Estrogen-Related Receptor alpha (ERRa) (AID 2282971; active means hit-call score of the fitted dose curve at least 0.9, where 1 is the maximum). As to conditions: HepG2 Attagene TRANS reporter, ERRa transactivation. An outline of the steps:
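Reporter transcript induction was quantified by RT-PCR and capillary electrophoresis of FAM-labelled, HpaI-cut products after 24 h treatment of HepG2 cells carrying transiently transfected GAL4-UAS reporter units and an exogenous ERRa-Gal4 fusion; activity scored as increase over DMSO.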

Experiment [14] deals with human Retinoic Acid Receptor gamma (RARg), RARG (gene 5916) (UniProt P13631). Put plainly: ATG_RARg_TRANS: Attagene TRANS-FACTORIAL HepG2 Assay for human Retinoic Acid Receptor gamma (RARg) (AID 2283009; active means hit-call score of the fitted dose curve at least 0.9, where 1 is the maximum). An outline of the steps: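 Transactivation of exogenous RARg-Gal4 fusion measured as reporter transcript induction after 24 h in transfected HepG2 cells. RNA reverse-transcribed, amplified, fluorescently labeled and resolved by capillary electrophoresis; increase relative to DMSO.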
Sequence of human Retinoic Acid Receptor gamma (RARg), RARG (gene 5916) (P13631 whole entry, looked up, the tested form may be a part): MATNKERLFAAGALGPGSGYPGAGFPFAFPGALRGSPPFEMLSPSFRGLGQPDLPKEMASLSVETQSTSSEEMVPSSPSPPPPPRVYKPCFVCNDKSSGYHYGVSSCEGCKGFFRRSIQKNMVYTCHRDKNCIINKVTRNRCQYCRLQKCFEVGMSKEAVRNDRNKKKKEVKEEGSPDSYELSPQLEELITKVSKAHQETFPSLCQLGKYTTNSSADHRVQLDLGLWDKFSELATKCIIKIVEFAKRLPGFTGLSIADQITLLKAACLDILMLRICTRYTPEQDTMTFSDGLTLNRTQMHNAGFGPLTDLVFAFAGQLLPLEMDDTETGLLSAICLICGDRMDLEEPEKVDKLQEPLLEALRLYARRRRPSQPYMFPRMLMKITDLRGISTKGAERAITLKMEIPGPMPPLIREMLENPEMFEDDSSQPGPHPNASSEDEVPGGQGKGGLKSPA

Experiment [15] has as its target Estrogen receptor beta (Homo sapiens) (UniProt Q92731). Put plainly: OT_ER_ERbERb_1440: Odyssey Thera (OT) 24-hour HEK293T Protein-Complementation Assay for Estrogen Receptor-beta/-beta Homodimer (AID 2283380; active means hit-call score of the fitted dose curve at least 0.9, where 1 is the maximum;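 further: scored as signal increase over DMSO baseline for both agonists and antagonists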). The procedure, abridged: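 Fluorescence increase, nuclear for agonists or whole-cell for antagonists, relative to DMSO vehicle, quantified by laser scanning cytometer after fixation and Draq5 staining. Readout from 24 h treatment of HEK293T cells carrying complementation-paired ER beta LBD (aa 310-547).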

Experiment [16] in a line: ACEA_AR_agonist_AUC_viability: ACEA Biosciences xCELLigence Real-Time Cell Analysis on Androgen Receptor Agonism for Viability (AID 2283775; active means hit-call score of the fitted dose curve at least 0.9, where 1 is the maximum). The procedure, abridged:
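22Rv1 cells; impedance growth kinetics; 8-pt 1:4 dilutions from 100 uM top final, ≤0.5% DMSO; n = 2; 80 h read; AUC viability, loss-of-signal vs DMSO.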

A short description of experiment [17]: ACEA_AR_antagonist_AUC_viability: ACEA Biosciences xCELLigence Real-Time Cell Analysis on Androgen Receptor Antagonism for Viability (AID 2283776; active means hit-call score of the fitted dose curve at least 0.9, where 1 is the maximum;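 further: 22Rv1 human prostate cancer cells growing on impedance electrode plates; area under impedance growth curve at 80 h after dosing as viability; hits lower the growth signal relative to DMSO meaning cytotoxicity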). The procedure, abridged: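 Real-time electrical impedance tracks 22Rv1 proliferation after continuous compound exposure (top 100 uM final, 1:4 steps, 8 concentrations). The 80 h area-under-curve serves as the cytotoxicity readout relative to DMSO.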

A short description of experiment [18]: CCTE_Harrill_HTTr_CellCount_MCF7: CCTE's Cell Proliferation Assessment for the High-Throughput Transcriptomics (HTTr) Platform, Harrill Lab (AID 2284012; active means hit-call score of the fitted dose curve at least 0.9, where 1 is the maximum;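 further: cells exposed to compound for six hours; intended direction is loss of nuclei count meaning fewer cells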). The procedure, abridged:
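Cell count from high-content imaging of Hoechst-labeled nuclei serves as viability/growth readout. Chemicals were applied to MCF-7 cells in eight concentrations for six hours, with fitting in both directions relative to DMSO.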

Experiment [19] deals with Estrogen receptor beta (Homo sapiens) (UniProt Q92731). Put plainly: OT_ER_ERbERb_0480: Odyssey Thera (OT) 8-hour HEK293T Protein-Complementation Assay for Estrogen Receptor-beta/-beta Homodimer (AID 2283357; active means hit-call score of the fitted dose curve at least 0.9, where 1 is the maximum;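 further: active means signal gain over DMSO baseline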). The procedure, abridged:
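ER-beta LBD homodimer PCA stably expressed in HEK293T; 8 h compound exposure, then formaldehyde fixation and Draq5 staining. Gain in nuclear/cytoplasmic fluorescence intensity versus DMSO vehicle, read on laser scanning cytometer.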

Experiment [20] addresses Retinoic acid receptor RXR-alpha (Homo sapiens) (UniProt P19793). Put plainly: OT_NURR1_NURR1RXRa_1440: Odyssey Thera (OT) 24-hour HEK293T Protein Complementation Assay for Nurr1/retinoid X receptor (RXR) (AID 2283386; active means hit-call score of the fitted dose curve at least 0.9, where 1 is the maximum). The procedure, abridged: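 Gain in fluorescence, fitted relative to DMSO, reflects Nurr1–RXRα association in HEK293T cells after 24 h dosing. Bait and prey are each linked to a reporter-protein fragment that reassembles on interaction.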

Sequence of Estrogen receptor beta (Homo sapiens) (Q92731 whole entry, looked up, the tested form may be a part): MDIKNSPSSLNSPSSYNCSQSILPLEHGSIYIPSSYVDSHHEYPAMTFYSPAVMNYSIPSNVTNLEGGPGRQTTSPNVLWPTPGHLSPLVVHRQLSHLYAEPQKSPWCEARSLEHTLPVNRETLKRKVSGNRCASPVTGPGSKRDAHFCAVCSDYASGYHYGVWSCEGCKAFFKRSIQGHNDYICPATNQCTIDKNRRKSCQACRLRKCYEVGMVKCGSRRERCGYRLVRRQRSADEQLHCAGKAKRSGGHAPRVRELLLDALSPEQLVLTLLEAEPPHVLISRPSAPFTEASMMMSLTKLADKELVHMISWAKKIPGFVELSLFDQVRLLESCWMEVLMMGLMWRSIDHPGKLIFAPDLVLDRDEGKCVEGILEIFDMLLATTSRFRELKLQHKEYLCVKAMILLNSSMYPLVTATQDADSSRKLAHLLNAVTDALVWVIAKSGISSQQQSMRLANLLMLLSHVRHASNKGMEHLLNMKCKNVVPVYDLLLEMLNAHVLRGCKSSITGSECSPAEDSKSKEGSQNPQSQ
Sequence of Estrogen-related receptor gamma (Homo sapiens) (P62508 whole entry, looked up, the tested form may be a part): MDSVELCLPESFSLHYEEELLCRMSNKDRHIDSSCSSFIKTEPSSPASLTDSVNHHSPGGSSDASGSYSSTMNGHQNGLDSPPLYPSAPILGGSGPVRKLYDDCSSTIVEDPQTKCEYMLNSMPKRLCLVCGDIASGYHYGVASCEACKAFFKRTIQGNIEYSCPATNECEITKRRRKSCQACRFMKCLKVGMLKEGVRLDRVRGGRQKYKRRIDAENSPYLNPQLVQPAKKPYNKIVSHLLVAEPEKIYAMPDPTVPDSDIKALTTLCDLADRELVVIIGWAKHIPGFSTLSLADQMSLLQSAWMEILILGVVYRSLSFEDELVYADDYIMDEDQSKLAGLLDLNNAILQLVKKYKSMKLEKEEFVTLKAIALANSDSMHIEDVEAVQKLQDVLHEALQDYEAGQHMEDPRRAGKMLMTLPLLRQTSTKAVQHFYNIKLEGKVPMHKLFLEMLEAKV
Sequence of Steroid hormone receptor ERR1 (Homo sapiens) (P11474 whole entry, looked up, the tested form may be a part): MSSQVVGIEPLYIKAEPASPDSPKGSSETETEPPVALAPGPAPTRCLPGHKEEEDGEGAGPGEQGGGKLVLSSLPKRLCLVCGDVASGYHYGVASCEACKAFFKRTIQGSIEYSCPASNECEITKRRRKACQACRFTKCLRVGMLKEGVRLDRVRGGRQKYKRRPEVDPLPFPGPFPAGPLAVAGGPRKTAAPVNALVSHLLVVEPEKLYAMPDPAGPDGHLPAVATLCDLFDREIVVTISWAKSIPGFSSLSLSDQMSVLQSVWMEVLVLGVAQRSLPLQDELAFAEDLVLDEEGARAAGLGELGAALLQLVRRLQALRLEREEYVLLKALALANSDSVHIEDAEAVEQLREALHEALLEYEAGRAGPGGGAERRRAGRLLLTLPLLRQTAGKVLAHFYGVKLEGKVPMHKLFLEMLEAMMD
Sequence of Aryl hydrocarbon receptor (Homo sapiens) (P35869 whole entry, looked up): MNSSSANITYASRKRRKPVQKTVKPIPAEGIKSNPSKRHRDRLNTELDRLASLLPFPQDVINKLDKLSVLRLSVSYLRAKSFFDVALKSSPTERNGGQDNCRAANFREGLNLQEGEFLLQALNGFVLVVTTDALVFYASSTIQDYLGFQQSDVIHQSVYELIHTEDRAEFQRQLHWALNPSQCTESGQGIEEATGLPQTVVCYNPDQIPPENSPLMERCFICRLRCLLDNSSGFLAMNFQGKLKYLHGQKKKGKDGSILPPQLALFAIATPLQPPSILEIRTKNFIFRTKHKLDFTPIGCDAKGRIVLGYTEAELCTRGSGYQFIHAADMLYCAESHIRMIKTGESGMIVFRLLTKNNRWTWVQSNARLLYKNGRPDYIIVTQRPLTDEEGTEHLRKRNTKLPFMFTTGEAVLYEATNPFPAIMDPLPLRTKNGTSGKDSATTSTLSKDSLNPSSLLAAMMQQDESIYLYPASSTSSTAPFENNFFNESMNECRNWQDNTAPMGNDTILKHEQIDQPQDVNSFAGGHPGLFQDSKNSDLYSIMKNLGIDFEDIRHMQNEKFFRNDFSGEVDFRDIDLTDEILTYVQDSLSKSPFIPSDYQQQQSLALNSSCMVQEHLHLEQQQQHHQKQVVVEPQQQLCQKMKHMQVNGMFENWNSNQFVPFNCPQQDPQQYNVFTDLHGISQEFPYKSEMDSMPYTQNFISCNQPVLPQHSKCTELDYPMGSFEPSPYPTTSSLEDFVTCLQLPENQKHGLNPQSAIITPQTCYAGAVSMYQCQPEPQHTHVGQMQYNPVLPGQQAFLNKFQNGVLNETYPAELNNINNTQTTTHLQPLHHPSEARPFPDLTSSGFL
Sequence of Retinoic acid receptor RXR-alpha (Homo sapiens) (P19793 whole entry, looked up, the tested form may be a part): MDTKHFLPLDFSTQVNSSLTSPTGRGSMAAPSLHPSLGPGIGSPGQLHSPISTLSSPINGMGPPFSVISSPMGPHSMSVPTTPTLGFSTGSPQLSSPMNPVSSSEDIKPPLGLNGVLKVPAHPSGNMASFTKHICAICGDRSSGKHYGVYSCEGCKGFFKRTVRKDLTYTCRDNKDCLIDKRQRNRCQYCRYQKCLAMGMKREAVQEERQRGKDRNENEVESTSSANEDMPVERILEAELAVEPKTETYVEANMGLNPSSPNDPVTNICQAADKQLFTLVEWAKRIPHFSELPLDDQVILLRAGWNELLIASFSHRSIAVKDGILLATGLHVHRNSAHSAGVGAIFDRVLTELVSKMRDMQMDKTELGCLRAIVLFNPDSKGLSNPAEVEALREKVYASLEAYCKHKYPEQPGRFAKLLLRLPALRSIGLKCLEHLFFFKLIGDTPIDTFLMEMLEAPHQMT

On to `CN(C)c1ccc(C(c2ccccc2)c2ccc(N(C)C)cc2)cc1`, for which the result in experiment [1], in experiment [2], in experiment [3], in experiment [5], in experiment [6] and in experiment [7] was inactive. Moreover, the result in experiment [8], in [9], in experiment [10] and in [11] was inactive. Besides, the AC50 in experiment [4] was 7.46 µM (active).

With `CCCCn1cc[n+](C)c1`, the compound was classed as inactive in experiment [1] and in experiment [3].

As for `CCCCCCC1CCC(=O)O1` (centres undefined), the outcome in experiment [12], in experiment [13], in experiment [3], in [14], in experiment [15] and in experiment [16] was inactive. For the same compound, the call in experiment [17] was inactive.

Take `COC(=O)c1ccccc1`: the compound was called inactive in [1] and in experiment [3].

Consider `Nc1nnc(-c2ccc([N+](=O)[O-])o2)o1`, for which the compound was called inactive in experiment [12] and in experiment [3].

As for `CN1CCCC1`, the result in experiment [12], in [2], in [3] and in [14] was inactive.

For `O=C(O)c1cc(Cl)cc(Cl)c1O`, the AC50 in experiment [1] is 79 µM (active). In addition, the compound was classed as inactive in [2], in experiment [3] and in experiment [18].

Turning to `OCCN(CCO)c1cccc(Cl)c1`, the compound was called inactive in [1].

Take `CN(C)CCC(c1ccc(Cl)cc1)c1ccccn1` (centres undefined): the compound was called inactive in [1], in experiment [5], in experiment [6], in experiment [7], in experiment [8] and in experiment [9]. For the same compound, the outcome in experiment [10] and in experiment [11] was inactive. Further, the AC50 in [4] is 0.502 µM (active).

As to `CCCOCCC`, the call in experiment [12], in experiment [3] and in [14] was inactive.

In the case of `O=C1NC(=O)C2CC=CCC12` (centres undefined), the call in [14], in experiment [19], in [15], in [20], in experiment [16] and in [17] was inactive.

As to `Brc1ccc(Oc2ccc(Br)cc2)cc1`, in [3], the outcome was inactive.

Take `C=C1CC[C@H]2C[C@@H]1C2(C)C`: the result in [12], in experiment [19], in experiment [15], in [16] and in experiment [17] was inactive.

On to `O=C(OCc1ccccc1)c1ccccc1`, for which the compound was classed as inactive in experiment [13].

In the case of `C=C(C)C(=O)OCCCCCC`, the outcome in experiment [12] and in experiment [2] was inactive.

For `CCCCCCCCCCC1CO1` (centres undefined), the result in experiment [1], in [5], in experiment [6] and in experiment [7] was inactive. In addition, the AC50 in experiment [4] was 33.3 µM (active); in experiment [8], 34 µM (active); in experiment [9] it was 3.97 µM (active); in experiment [10] it was 20 µM (active); in experiment [11] it was 30.3 µM (active).

Turning to `O=C(O)c1nc(Cl)c(Cl)c(Cl)c1Cl`, in experiment [2], the result was inactive.

Turning to `O=[N+]([O-])c1ccccc1C(F)(F)F`, the call in [12], in experiment [13], in experiment [2] and in experiment [14] was inactive.

Consider `c1cc(N(CC2CO2)CC2CO2)ccc1Cc1ccc(N(CC2CO2)CC2CO2)cc1` (centres undefined), for which the compound was called inactive in [12] and in experiment [13].

As to `Cc1cc(-n2nc3ccc(Cl)cc3n2)c(O)c(C(C)(C)C)c1`, the outcome in [2], in [4], in experiment [5], in [6], in [7] and in experiment [8] was inactive. Besides, the result in experiment [9], in [10] and in experiment [11] was inactive.

For the compound `Cc1cccnc1`, the call in experiment [1], in experiment [2], in experiment [4], in experiment [5], in experiment [6] and in experiment [7] was inactive. In addition, the outcome in [8], in experiment [9], in experiment [10], in experiment [11], in experiment [19] and in experiment [15] was inactive. The compound was called inactive in experiment [20] and in [17].

Regarding `O=C1CCCCCCCCCCCCCC1`, in experiment [12], the compound was classed as inactive. Moreover, in experiment [3], the AC50 is 25.7 µM (active).

Consider `C1=CCC=C1`, for which the compound was called inactive in experiment [1], in [16] and in [17].

By AC50 is commonly meant the concentration at which the activity in the assay is half-maximal.
